This is part of a sample that, as a whole, favours compounds with a hit. Of some 83,000 tested, about 20% had one in any assay.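 Treatment: one concentration, 48 hours, 96-well format. Scoring: percent growth, with anything below 10 considered active.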 Unmarked numbers belong to inactive results. Calls of active or inactive are those of the source.

Test systems include SK-MEL-2 melanoma; EKVX NSCLC; SN12C renal; UO-31 renal; TK-10 renal; CAKI-1 renal; A498 renal; CCRF-CEM leukemia; MOLT-4 leukemia; ACHN renal.
Holding throughout (test): NCI-60 one-dose screen, 48 h (100 = growth as untreated, 0 = no growth, -100 = all killed)
Common to all, as to conditions: 10 µM unless noted

`CN1CCN(Cc2ccc(NC(=O)c3cncc(C#Cc4cnc5ccc(NCCCO)nn45)c3)cc2C(F)(F)F)CC1`: the growth with SK-MEL-2 melanoma is -90.8% (active); in the test with EKVX NSCLC, -3.09% (active); with SN12C renal it was 15.6%; in the test on UO-31 renal it was -1.42% (active); with TK-10 renal, -28.7% (active); in the test with CAKI-1 renal it was -1.99% (active). For the same compound, the growth in the test with A498 renal was -98.8% (active); in the test on CCRF-CEM leukemia, 6.66% (active); with MOLT-4 leukemia, 8.92% (active).

Consider `NC(N)=Nc1ccc(Oc2cccc(Nc3ccc(Br)c(C(F)(F)F)c3)c2)cn1`, for which the growth with SK-MEL-2 melanoma was -45.1% (active); in the test on EKVX NSCLC it was -68.8% (active); with SN12C renal, -87.7% (active); with UO-31 renal, 38.6%; in the test on TK-10 renal, 7.85% (active); with CAKI-1 renal, -5.28% (active). The growth was -25.1% (active) in the test on A498 renal, 0.633% (active) in the test with CCRF-CEM leukemia and -35.6% (active) in the test with MOLT-4 leukemia.

For `CCCn1cnc2c(c1=N)C(c1ccc(OC)cc1)c1sc3c(CC)cccc3c1O2` (configuration not stated), the growth in the test on SK-MEL-2 melanoma is 40.5%; with EKVX NSCLC it was 46.4%; with SN12C renal, 29.5%; in the test on UO-31 renal it was 33.5%; in the test with TK-10 renal it was 74.6%; with CAKI-1 renal it was 32.8%. The values for the growth with A498 renal, in the test with CCRF-CEM leukemia and in the test with MOLT-4 leukemia were -11.5% (active), 4.77% (active) and 14.5%, respectively.

For `O=C(CCn1c[n+](CC(=O)c2ccc(F)cc2)c2ccccc21)Nc1cccc2cccnc12`, the growth is 81.7% with SK-MEL-2 melanoma; 89.5% in the test with EKVX NSCLC; 94% in the test with SN12C renal; 88.9% in the test on UO-31 renal; 107% in the test on TK-10 renal; 99.9% with CAKI-1 renal. Also, the growth is 130% with A498 renal, 68.3% in the test on CCRF-CEM leukemia and 65.2% in the test on MOLT-4 leukemia.

Turning to `NC(N)=Nc1ccc(Oc2cccc(Nc3ccc(Cl)c(C(F)(F)F)c3)c2)cn1`, the growth in the test on SK-MEL-2 melanoma was -17.7% (active); in the test with EKVX NSCLC it was -58.5% (active); in the test with SN12C renal, -84.4% (active); with UO-31 renal, 43.3%; in the test with TK-10 renal, 23.2%; in the test on CAKI-1 renal, -6.78% (active). Besides, the growth in the test on A498 renal was -7.17% (active); in the test with CCRF-CEM leukemia, -7% (active); in the test with MOLT-4 leukemia, -39% (active).

With `Cn1cc(-c2nnc(N)nc2-c2c[nH]c3ccc(F)cc23)c2cc(F)ccc21`, the growth was 97.1% in the test with SK-MEL-2 melanoma; 89.1% with EKVX NSCLC; 81.3% with SN12C renal; 57.1% in the test with UO-31 renal; 121% in the test on TK-10 renal; 76.4% in the test with CAKI-1 renal. The growth was 86.3% in the test on A498 renal, 39.4% in the test on CCRF-CEM leukemia and 23.5% in the test with MOLT-4 leukemia.

Regarding `O=C(NNc1nc2cc(F)c(F)cc2n2c(CN3CC4CNCC4C3)ccc12)c1cnccn1` (configuration not stated), the growth is 29.2% in the test on SK-MEL-2 melanoma; 19.5% in the test with EKVX NSCLC; 22.1% in the test on SN12C renal; 14.1% with UO-31 renal; 33.4% in the test with TK-10 renal; 15% in the test with ACHN renal. For the same compound, the growth was 35.1% in the test on A498 renal, 9.82% (active) in the test on CCRF-CEM leukemia and 7% (active) in the test with MOLT-4 leukemia.

For the compound `NC(N)=Nc1ccc(Oc2cccc(Oc3ccc(Cl)c(C(F)(F)F)c3)c2)cn1`, the growth with SK-MEL-2 melanoma was -36.3% (active); in the test on EKVX NSCLC, -7.2% (active); in the test with SN12C renal, -86.6% (active); in the test with UO-31 renal, 49.7%; in the test with TK-10 renal, -27.1% (active); in the test on CAKI-1 renal it was 9.01% (active). Also, the growth was 15.1% in the test on A498 renal, -29.8% (active) in the test on CCRF-CEM leukemia and -48.7% (active) in the test on MOLT-4 leukemia.

`C=CCn1c(SCC(=O)Nc2ccc(C(=O)/C=C/c3cccc([N+](=O)[O-])c3)cc2)nnc1-c1c[nH]c2ccccc12`: the growth was 93.9% with SK-MEL-2 melanoma; 89.1% with EKVX NSCLC; 85.2% in the test with SN12C renal; 67.8% in the test on UO-31 renal; 102% in the test on TK-10 renal; 87.1% with CAKI-1 renal. In addition, in the test with A498 renal, the growth is 87.4%.

With `COc1ccccc1NC1=C(Cl)C(=O)c2nc(C)ccc2C1=O`, the growth in the test with SK-MEL-2 melanoma is 78.8%; with EKVX NSCLC, 28.5%; with SN12C renal, -49.5% (active); in the test on UO-31 renal, -65.7% (active); in the test with TK-10 renal, 148%; in the test on ACHN renal it was -99.9% (active). Moreover, the growth is 71.8% in the test with A498 renal, -4.94% (active) in the test with CCRF-CEM leukemia and -39% (active) in the test on MOLT-4 leukemia.

For the compound `O=C(NNc1nc2cc(F)c(F)cc2n2c(CN3CC4CNCC4C3)ccc12)c1ncccn1` (configuration not stated), the growth was 9.68% (active) in the test with SK-MEL-2 melanoma; 20% with EKVX NSCLC; 25.8% with SN12C renal; 13.6% in the test with UO-31 renal; 16.2% in the test on TK-10 renal; 12.7% with ACHN renal. The growth in the test with A498 renal is 18.7%; with MOLT-4 leukemia, -6.62% (active).

With `O=C(c1ccc(O)c(C(=O)N2Cc3ccc(OCCC[P+](c4ccccc4)(c4ccccc4)c4ccccc4)cc3C2)c1)N1Cc2cccc(F)c2C1`, the growth in the test on SK-MEL-2 melanoma is 65.2%; in the test with EKVX NSCLC, 70.3%; in the test on SN12C renal, 88.6%; in the test with UO-31 renal it was 80.6%; in the test with TK-10 renal, 100%; in the test on CAKI-1 renal, 93.1%. Further, the growth with A498 renal was 85.7%; in the test with CCRF-CEM leukemia, 57.4%; with MOLT-4 leukemia, 108%.

Take `COc1ccc(Oc2ccc(/C=N/NC(=O)CSc3nc4ccccc4c(=O)n3-c3ccc(Cl)cc3)cc2)cc1`: the growth was 97.6% in the test with SK-MEL-2 melanoma; 69.4% with EKVX NSCLC; 52.7% in the test on SN12C renal; 47.7% in the test on UO-31 renal; 96.5% in the test on TK-10 renal; 7.83% (active) in the test with ACHN renal. The values for the growth with A498 renal, in the test with CCRF-CEM leukemia and with MOLT-4 leukemia were 72.9%, 63.5% and 61.7%, respectively.

Turning to `CNC(=O)c1cc(-c2ccc(NS(=O)(=O)c3ccc(C)cc3)cc2)nc2cccnc12`, the growth is 102% in the test on SK-MEL-2 melanoma; 95.9% in the test with EKVX NSCLC; 103% with SN12C renal; 81.5% with UO-31 renal; 118% in the test on TK-10 renal; 94.4% with CAKI-1 renal. Besides, the growth is 106% in the test with A498 renal, 109% in the test on CCRF-CEM leukemia and 100% in the test on MOLT-4 leukemia.

Take `O=C(NNc1nc2cc(F)ccc2n2c(CN3CCC(O)C3)ccc12)c1cnccn1` (configuration not stated): the growth in the test with SK-MEL-2 melanoma was 20%; in the test with EKVX NSCLC, 10.1%; with SN12C renal it was 24.3%; in the test on UO-31 renal, 11%; with TK-10 renal, 20.5%; with ACHN renal, 14.3%. The growth with A498 renal was 26.2%; in the test on CCRF-CEM leukemia it was 10.3%; with MOLT-4 leukemia it was 3.23% (active).

The record behind these values is PubChem BioAssay (NCI).
